SW480 rerep: A quantitative high throughput screen for small molecules that induce DNA re-replication in SW480 colon adenocarcinoma cells. SW480 DNA re-replication, Hoechst DNA content imaging, 48 h. Potency, µM (top dose mostly 46.1 µM), usual class: activators. AID 624297, 2012. 1.8% of 340,000 active; note: nearly all actives have a fitted effect of over 55% in size
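250 cells/well; 23 nL cpd via pin tool; 48 hr, 37 C, 5% CO2; Hoechst 40 min; imager read of total nuclear intensity, ex 405/em 500-530 nm.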
KB-3-1 tox: qHTS assay for MDR1-selective chemotherapeutics: Primary screen using the parental adenocarcinoma cell KB-3-1; 1.4% of 400,000 active; AID 1347075, 2019; Potency, µM (top dose mostly 46.1 µM), most hits filed as cytotoxic; KB-3-1 viability, CellTiter-Glo ATP luminescence, 72 h; note: nearly all actives have a fitted effect of over 60% in size
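KB-3-1 parental drug-naive adenocarcinoma cells in DMEM/10% FBS, incubated 72 h at 37 C with pin-transferred compounds across a concentration series. Viability by CellTiter-Glo luminescence; concentration-response curves fitted after normalization.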
HT1080-NT tox: qHTS for induction of synthetic lethality in tumor cells producing 2HG: qHTS for the HT-1080-NT fibrosarcoma cell line. HT-1080-NT fibrosarcoma viability, CellTiter-Glo ATP luminescence, 48 h. Potency, µM (titrated, usually from 46.1 µM), actives largely listed as cytotoxic. 1.6% of 360,000 active;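 note: NT is the 2HG producing partner of a matched IDH1 knockdown line; nearly all actives have a fitted effect of over 55% in size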
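Toxicity toward the 2HG-producing NT line was scored as %Activity, normalised to DMSO and no-cell wells, from CellTiter-Glo luminescence after 48 hours' treatment.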
MCF10A rereplic: A quantitative high throughput screen for small molecules that induce DNA re-replication in MCF 10a normal breast cells | Potency, µM (top dose mostly 46.1 µM), actives largely listed as activators | AID 624296, 2012 | MCF 10A DNA re-replication, Hoechst nuclear intensity, 48 h | 2.9% of 350,000 active; note: nearly all actives have a fitted effect of over 50% in size
HT1080 IDH1KD tx: qHTS for induction of synthetic lethality in tumor cells producing 2HG: qHTS for the HT-1080-IDH1KD cell line; 2% of 360,000 active; Potency, µM (doses to about 46.1 µM), actives largely listed as cytotoxic; HT-1080 IDH1 knockdown viability, ATP luminescence, 48 h
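In this qHTS, HT-1080 cells depleted of IDH1 are exposed for 48 h at 37 °C to compound titrations. Toxicity is scored from CellTiter-Glo luminescence, with DMSO as full viability and medium alone as none.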
KB-V1 MDR tox: qHTS assay for MDR1-selective chemotherapeutics: Primary screen using the drug-selected MDR subline cells KB-V1 | KB-V1 MDR cells viability, CellTiter-Glo, 72 h | Potency, µM (doses to about 46.1 µM), usual class: cytotoxic | 3.4% of 400,000 active; note: nearly all actives have a fitted effect of over 60% in size
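Cytotoxicity via CellTiter-Glo luminescence after 72 h compound exposure at 37 degrees C. Cells: drug-selected KB-V1 line, DMEM phenol-red free plus 10% FBS. Compounds tested at multiple concentrations; normalized data fitted to concentration-effect curves.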
A number is an active result; i = inactive; ? = inconclusive; nt = no result given; [ ] = another dose, or the depositor's remark. This is a sample that favours compounds with a hit; in the whole collection about 7.9% have one here. Calls come from the whole dose curve; as a rule, active = well fitted curve in the direction sought with a large enough effect; inconclusive = small, poorly fitted or top-dose-only effect, or another doubt; inactive = no such curve, though single readings can be large; an effect the other way counts as inactive or inconclusive.

SMILES | SW480 rerep | KB-3-1 tox | HT1080-NT tox | MCF10A rereplic | HT1080 IDH1KD tx | KB-V1 MDR tox
CCN1CCN(c2ccc(S(=O)(=O)N3CCCCC3)cc2NC(=O)/C=C/c2cc(OC)ccc2OC)CC1 | i | i | i | 21µM | i | ?
O=C(Nc1ccc(S(=O)(=O)NCc2ccccc2)cc1)c1ccc(Br)o1 | i | i | i | i | i | i
CC(=O)NC(=S)NNC(=O)CCc1ccccc1 | i | i | i | i | i | i
Nc1ccc(Cn2ccc3c4c(N)nc(N)nc4ccc32)cc1 | ? | ? | 0.52µM | i | 0.033µM | ?
Cc1ccc(C2=CSC3=NCCN23)cc1 | i | i | i | 7.31µM | i | i
COc1ccc(-c2nnc(SCC(=O)Nc3cccc(Cl)c3)o2)cc1 | i | ? | ? | ? | i | 16.4µM
CC(C)(C)c1nnc(NC(=O)c2cc(-c3ccccc3)nc3ccccc23)s1 | i | i | i | i | i | i
Cc1cc(NC(=O)c2cccc(S(=O)(=O)N(C)C)c2)n(-c2ccccn2)n1 | i | i | i | ? | i | 9.2µM
O=C(CCSc1ccccc1)Nc1nc2c(s1)CCCC2 | i | i | i | ? | ? | 25.9µM
COc1ccc(-c2cc(=O)oc3c(C)c(O)c(CN(C)C)cc23)cc1 | i | i | i | i | i | 2.3µM
CC(=O)c1cccc(-c2cnc3c(NC=O)cc(-c4ccccc4F)cn23)c1 | nt | i | i | nt | i | ?
O=C(NCc1ccccc1)C(c1ccc(F)cc1)N(Cc1cccs1)C(=O)c1cnccn1 (stereo not given) | i | i | i | i | i | i
O=S(=O)(NCC(c1ccco1)N1CCN(c2ccc(F)cc2)CC1)c1ccc(F)cc1 (stereo not given) | i | i | i | i | i | 15µM
COc1cc(Cn2c(-c3nonc3N)nc3ccccc32)ccc1C | 7.1µM | 4.6µM | 3.7µM | 4µM | 1.8µM | 5.2µM
c1ccc(-n2cnnc2SCc2nc3ccccc3s2)cc1 | i | i | i | ? | i | 21µM
COc1ccccc1N1CCN(S(=O)(=O)c2ccc([N+](=O)[O-])cc2)CC1 | nt | i | i | nt | i | i
Cc1cccc(NC(=O)[C@@H](CC(C)C)NC(=O)[C@@H]2Cc3ccccc3CN2)c1 | i | i | i | i | i | i
Nc1c(C(=O)c2ccccc2)oc2ccccc12 | ? | i | i | 13µM | ? | i
CCCCc1oc2ccccc2c1C(=O)c1cc(I)c(N(CC)CCOCC)c(I)c1 | nt | i | nt | nt | nt | i
O=[N+]([O-])c1ccc(C2=CSC3=NCCN23)cc1 | i | i | i | i | i | ?
OC(CN1CCCC1)c1ccccc1 (stereo not given) | nt | i | nt | nt | nt | i
Cc1ccccc1NS(=O)(=O)c1ccc(C(=O)NNC(=O)c2ccccc2O)cc1 | 15µM | ? | i | i | ? | i
Cc1c(C(=O)Nc2ccc(Cc3ccncc3)cc2)cccc1[N+](=O)[O-] | i | i | ? | i | ? | i
CCCN(C(=O)COC(=O)COc1c(C)cccc1C)c1c(N)n(Cc2ccccc2)c(=O)[nH]c1=O | i | i | i | i | i | i
Cc1cccc(C)c1NC(=O)COC(=O)c1ccc2[nH]c3c(c2c1)CCCC3 | ? | i | ? | 18µM | i | i
SMILES | SW480 rerep | KB-3-1 tox | HT1080-NT tox | MCF10A rereplic | HT1080 IDH1KD tx | KB-V1 MDR tox
CC(C)C1Cc2c(sc(NC(=S)NC(=O)c3ccccc3)c2C#N)CO1 (stereo not given) | i | i | i | i | i | i
O=C1c2c(-c3ccc(Br)cc3)noc2CCN1Cc1cn(-c2ccc(Cl)cc2)nn1 | nt | 21µM | ? | nt | i | 18µM
CC(C)C[C@@]12C(=O)N(c3cccc(Br)c3)C(=O)N1[C@H](c1ccc(Cl)cc1)[C@@H]1C(=O)N(C3CCCCC3)C(=O)[C@@H]12 | i | i | i | i | i | i
CCOC(=O)Cc1c(C)nc2cc(-c3ccc(C(C)(C)C)cc3)[nH]n2c1=O | ? | i | ? | i | 1.26µM | i
Cc1cc(NC(=O)NC(=O)c2ccccc2NC(=O)CN)ccc1Oc1ncc(Br)cn1 | 2.91µM | 1.16µM | 0.517µM | ? | ? | ?
N#Cc1ccc(S(=O)(=O)NC[C@H]2O[C@@H](n3cnc4c(N)ncnc43)[C@H](O)[C@@H]2O)cc1 | i | ? | i | i | i | i
Cc1nc(SCC(=O)NCC2CCCO2)c2c3c(sc2n1)CCCC3 (stereo not given) | i | i | i | i | i | ?
COc1ccc(-c2ccc(CCC(=O)O)n2-c2cc(OC)ccc2OC)cc1 | nt | ? | 23µM | nt | ? | ?
COc1cccc(NC(=O)CSc2nc3n[nH]c(C)c3c(=N)n2-c2cccc(OC)c2)c1 | i | i | ? | i | i[9.24 µM] | i
Cn1c(=O)c2c(nc(CN3CCN(C(=O)c4ccco4)CC3)n2CCCO)n(C)c1=O | i | i | i | ? | i | i
COCCn1c(C)cc(C2=NNC(=NC3CC3)SC2)c1C | i | i | ? | ? | ? | ?
COc1ccc(N2CCN(C(CNC(=O)C(=O)NCC3CCCO3)c3ccco3)CC2)cc1 (stereo not given) | i | i | i | i | i | 4.1µM
COc1ccc(CCNC(=O)COc2ccc(S(=O)(=O)NC3CCCCC3)cc2Cl)cc1 | i | i | ? | ? | ? | 15µM
NS(=O)(=O)c1ccc(N=Nc2nc3[nH]cnc(=S)c3[nH]2)cc1 | nt | 1.16µM | nt | nt | nt | 1.16µM
CCOc1ccc(CN2CCN(CC3=Cc4cccc(OC)c4OC3)CC2CCO)cc1 (stereo not given) | ? | ? | i | ? | ? | i
N/C(=N\S(=O)(=O)c1cccs1)c1ccccc1 | i | i | i | i | i | i
CCN(C(=O)COC(=O)c1nc(Cl)ccc1Cl)c1c(N)n(Cc2ccccc2)c(=O)[nH]c1=O | i | ? | i | i | i | i
O=C(COc1ccc(Cl)cc1Cl)NCc1ccncc1 | i | i | i | i | i | 18.4µM
CN1CCN(c2c(/C=N/O)c3ccccc3n2C)CC1 | ? | i | i | ? | i | i
O=C(CSc1ncnc2nc[nH]c12)N1CCOCC1 | 18.4µM | i | i | 8.2µM | i | i
C[C@]12c3[nH]c4ccccc4c3CCN1C(=O)C(CC(=O)NCCc1ccccn1)C[C@@H]2C(=O)N1CCCCC1 (stereo not given in full) | i | i | i | i | i | i
O=C(Cc1ccccc1)NNC(=O)Nc1cccc(Cl)c1 | i | i | i | i | i | i
